Data: the supplement of paper PMC10849652
Of roughly 7,900 targets only a part is listed; those with a hit were picked by preference. About 0.6% of all pairs of compound and target were hits. Unmarked numbers belong to inactive results.

Assays:
Test in all cases: log2 fold change, soluble protein after heating vs DMSO (PISA); higher = thermal stabilisation; K562 cells, 10 uM, 30 min; active = over 0.2 and 3.5 SD of the protein, either way, in both replicates (recomputed)
[1] = compound: C1=CC=C(C=C1)[C@H](COC2=CC3=C(C=C2)NC(=O)N3)NC(=O)C4=CC=CN(C4=O)CC5=CC(=C(C=C5)F)F
Summary of the method: (§1)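 For each measurement, 10 μM compound was applied for 30 min to K562 cells at 2×10^6 cells/mL. Aliquots were heated for 3 min across 48°C-58°C, pooled, and extracted in PBS with 0.5% NP-40 at 4°C; the supernatant after 21,000xg for 90 min was soluble protein. This was quantified by TMTpro 16plex LC-MS/MS with channel sums equalised, and thermal stability was reported relative to control samples from duplicates, on a log2 fold-change scale.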

[2] = compound: CC1=C(SC2=C1C(=N[C@H](C3=NN=C(N32)C)CC(=O)N)C4=CC=C(C=C4)Cl)C
Summary of the method: as §1

[3] = compound: CC1=C2C(=CC=C1)N=C(N(C2=O)C3=CC=CC=C3C)CN4C=NC5=C(N=CN=C54)N
Summary of the method: as §1

[4] = compound: Cc1sc2c(c1C)C(c1ccc(Cl)cc1)=N[C@@H](CC(=O)OC(C)(C)C)c1nnc(C)n1-2
Summary of the method: as §1

[5] = compound: c1ccc([C@@H]2C[C@H]2NC2CCNCC2)cc1
Summary of the method: as §1

Chain of UniProt O96011 (O96011 whole entry, looked up, change not shown): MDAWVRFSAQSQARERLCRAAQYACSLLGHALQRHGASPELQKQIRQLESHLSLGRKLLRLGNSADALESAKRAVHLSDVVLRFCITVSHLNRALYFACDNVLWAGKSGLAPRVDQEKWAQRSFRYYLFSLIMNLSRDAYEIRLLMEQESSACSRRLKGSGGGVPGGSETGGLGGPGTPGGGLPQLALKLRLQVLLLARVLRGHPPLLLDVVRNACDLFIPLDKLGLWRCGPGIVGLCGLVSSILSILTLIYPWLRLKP
Chain of UniProt Q16513 (Q16513 whole entry, looked up): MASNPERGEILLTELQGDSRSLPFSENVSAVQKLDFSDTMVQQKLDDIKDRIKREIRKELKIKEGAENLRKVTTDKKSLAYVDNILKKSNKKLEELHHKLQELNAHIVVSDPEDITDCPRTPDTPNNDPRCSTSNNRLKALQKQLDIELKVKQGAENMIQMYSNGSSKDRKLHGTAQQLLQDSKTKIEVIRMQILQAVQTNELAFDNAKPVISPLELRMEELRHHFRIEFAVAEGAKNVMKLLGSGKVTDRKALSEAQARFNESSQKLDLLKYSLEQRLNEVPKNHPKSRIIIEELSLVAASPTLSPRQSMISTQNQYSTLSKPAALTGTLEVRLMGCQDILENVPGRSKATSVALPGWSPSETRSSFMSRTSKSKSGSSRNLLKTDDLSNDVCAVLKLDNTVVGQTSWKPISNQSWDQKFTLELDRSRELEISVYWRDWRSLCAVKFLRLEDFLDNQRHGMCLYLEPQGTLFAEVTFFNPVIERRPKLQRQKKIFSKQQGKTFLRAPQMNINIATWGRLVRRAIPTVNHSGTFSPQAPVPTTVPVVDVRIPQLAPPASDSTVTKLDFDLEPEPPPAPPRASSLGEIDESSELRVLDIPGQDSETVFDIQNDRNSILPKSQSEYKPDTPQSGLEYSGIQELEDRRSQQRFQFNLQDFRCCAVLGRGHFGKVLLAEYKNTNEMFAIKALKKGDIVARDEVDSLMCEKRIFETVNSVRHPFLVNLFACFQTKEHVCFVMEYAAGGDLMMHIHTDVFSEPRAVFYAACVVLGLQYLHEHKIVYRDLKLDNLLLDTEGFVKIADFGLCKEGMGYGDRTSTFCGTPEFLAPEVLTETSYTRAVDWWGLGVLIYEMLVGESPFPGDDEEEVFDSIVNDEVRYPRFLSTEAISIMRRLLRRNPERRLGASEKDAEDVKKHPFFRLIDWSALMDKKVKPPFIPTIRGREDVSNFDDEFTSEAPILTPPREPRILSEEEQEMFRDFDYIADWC
Chain of UniProt P48426 (P48426 whole entry, looked up): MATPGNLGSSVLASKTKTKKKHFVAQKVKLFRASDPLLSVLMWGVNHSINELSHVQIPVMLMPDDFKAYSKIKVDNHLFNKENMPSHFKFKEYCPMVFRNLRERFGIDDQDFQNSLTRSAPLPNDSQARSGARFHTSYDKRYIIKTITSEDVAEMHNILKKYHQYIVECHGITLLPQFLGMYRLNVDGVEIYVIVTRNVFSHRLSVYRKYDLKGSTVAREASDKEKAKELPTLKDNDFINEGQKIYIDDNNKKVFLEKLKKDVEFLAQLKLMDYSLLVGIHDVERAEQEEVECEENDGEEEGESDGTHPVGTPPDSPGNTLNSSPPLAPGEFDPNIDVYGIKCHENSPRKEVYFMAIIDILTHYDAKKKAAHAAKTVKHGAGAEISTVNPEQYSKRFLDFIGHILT
Chain of UniProt Q92968 (Q92968 whole entry, looked up): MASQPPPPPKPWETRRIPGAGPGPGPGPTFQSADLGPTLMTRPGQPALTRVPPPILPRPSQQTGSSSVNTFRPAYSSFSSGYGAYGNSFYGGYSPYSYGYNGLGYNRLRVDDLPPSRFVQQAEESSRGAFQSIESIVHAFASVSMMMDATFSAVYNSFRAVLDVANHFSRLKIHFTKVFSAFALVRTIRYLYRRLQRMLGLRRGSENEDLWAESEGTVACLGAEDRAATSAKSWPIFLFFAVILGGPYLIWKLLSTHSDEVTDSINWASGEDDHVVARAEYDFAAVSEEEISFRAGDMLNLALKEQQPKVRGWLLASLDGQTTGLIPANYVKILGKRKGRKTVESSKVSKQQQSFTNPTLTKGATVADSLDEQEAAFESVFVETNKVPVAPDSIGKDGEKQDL
Chain of UniProt Q8N165 (Q8N165 whole entry, looked up): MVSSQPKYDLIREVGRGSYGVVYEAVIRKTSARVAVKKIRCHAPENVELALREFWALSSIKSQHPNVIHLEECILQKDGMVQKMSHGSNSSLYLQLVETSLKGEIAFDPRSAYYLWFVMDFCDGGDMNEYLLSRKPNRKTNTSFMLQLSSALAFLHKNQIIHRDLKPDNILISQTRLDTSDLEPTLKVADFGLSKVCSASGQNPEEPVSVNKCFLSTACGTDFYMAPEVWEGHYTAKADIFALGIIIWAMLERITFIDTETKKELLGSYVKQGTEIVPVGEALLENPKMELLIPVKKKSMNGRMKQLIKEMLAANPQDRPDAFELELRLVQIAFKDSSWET
Chain of UniProt O15162 (O15162 whole entry, looked up): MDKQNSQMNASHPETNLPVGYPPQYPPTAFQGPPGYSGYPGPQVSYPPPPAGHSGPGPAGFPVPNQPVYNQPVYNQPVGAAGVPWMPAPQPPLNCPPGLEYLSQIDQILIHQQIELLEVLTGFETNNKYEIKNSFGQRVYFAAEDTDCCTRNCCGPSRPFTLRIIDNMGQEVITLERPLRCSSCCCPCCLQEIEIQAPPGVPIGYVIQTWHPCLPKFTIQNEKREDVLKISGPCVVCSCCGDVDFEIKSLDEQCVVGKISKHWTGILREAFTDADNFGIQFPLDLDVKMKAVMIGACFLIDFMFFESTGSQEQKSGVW
Chain of UniProt P40425 (P40425 whole entry, looked up): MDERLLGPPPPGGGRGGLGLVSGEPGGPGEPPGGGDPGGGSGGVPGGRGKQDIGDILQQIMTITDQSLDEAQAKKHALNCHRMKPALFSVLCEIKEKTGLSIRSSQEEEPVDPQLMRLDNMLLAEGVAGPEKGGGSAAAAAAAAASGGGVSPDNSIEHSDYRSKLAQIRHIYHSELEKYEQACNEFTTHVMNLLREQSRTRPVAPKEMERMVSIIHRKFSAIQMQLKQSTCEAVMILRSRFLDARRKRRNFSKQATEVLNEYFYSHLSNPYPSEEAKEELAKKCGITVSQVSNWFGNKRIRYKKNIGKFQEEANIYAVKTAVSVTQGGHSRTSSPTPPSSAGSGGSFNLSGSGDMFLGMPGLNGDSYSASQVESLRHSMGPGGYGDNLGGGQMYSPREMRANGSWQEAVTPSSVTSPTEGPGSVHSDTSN
Chain of UniProt P05771 (P05771 whole entry, looked up): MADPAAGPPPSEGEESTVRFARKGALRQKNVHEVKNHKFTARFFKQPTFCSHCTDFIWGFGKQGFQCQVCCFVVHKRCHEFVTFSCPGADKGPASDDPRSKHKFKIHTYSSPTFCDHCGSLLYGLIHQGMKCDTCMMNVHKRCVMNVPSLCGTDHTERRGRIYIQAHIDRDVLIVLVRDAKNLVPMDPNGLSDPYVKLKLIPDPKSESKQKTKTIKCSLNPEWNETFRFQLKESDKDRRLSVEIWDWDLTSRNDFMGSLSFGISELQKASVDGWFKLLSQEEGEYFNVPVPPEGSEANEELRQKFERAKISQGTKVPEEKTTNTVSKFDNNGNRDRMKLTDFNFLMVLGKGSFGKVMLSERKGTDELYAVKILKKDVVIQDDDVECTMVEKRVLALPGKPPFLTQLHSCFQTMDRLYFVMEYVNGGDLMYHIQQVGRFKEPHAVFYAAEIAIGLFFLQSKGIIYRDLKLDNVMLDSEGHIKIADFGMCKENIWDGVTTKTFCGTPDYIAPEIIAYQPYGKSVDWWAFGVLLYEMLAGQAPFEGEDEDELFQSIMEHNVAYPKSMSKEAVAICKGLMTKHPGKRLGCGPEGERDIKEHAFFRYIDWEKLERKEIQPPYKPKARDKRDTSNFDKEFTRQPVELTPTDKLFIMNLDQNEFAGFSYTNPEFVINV
Chain of UniProt Q9NW08 (Q9NW08 whole entry, looked up): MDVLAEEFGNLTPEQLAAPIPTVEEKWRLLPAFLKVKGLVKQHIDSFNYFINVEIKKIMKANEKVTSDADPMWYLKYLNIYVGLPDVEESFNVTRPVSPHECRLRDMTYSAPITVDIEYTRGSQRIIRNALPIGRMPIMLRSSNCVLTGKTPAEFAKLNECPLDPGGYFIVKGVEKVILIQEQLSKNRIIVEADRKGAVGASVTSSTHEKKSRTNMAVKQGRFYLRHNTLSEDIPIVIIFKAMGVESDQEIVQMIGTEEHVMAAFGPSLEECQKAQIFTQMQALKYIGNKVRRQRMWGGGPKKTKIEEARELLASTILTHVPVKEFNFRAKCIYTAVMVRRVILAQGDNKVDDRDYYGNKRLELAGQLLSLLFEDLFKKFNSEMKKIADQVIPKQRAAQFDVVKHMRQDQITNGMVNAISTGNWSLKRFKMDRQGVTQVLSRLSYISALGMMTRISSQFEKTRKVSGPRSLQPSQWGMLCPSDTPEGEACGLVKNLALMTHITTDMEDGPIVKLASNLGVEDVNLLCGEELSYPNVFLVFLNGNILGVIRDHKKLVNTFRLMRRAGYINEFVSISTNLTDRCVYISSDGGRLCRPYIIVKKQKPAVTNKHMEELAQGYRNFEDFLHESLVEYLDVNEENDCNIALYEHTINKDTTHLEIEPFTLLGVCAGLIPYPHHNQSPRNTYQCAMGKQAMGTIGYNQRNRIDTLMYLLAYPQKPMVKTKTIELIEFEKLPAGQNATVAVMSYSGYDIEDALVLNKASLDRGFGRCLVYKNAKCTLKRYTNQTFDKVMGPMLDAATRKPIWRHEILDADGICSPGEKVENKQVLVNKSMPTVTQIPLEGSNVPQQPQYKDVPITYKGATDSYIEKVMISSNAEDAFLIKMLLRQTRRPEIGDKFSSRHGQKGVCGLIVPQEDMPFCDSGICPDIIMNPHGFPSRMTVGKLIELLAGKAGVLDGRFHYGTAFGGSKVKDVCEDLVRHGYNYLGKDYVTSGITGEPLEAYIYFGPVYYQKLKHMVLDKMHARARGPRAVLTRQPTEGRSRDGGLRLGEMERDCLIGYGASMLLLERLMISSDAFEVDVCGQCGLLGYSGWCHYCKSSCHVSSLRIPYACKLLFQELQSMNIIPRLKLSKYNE

| Target | log2 fold change [1] | log2 fold change [2] | log2 fold change [3] | log2 fold change [4] | log2 fold change [5] |
| --- | --- | --- | --- | --- | --- |
| PRKCQ (UniProt Q04759) | -0.064 | 0.069 | 0.104 | 0.033 | 0 |
| POLR3B (UniProt Q9NW08) | -0.035 | -0.02 | 0.078 | 0.04 | -0.046 |
| PEX13 (UniProt Q92968) | -0.064 | 0.05 | 0.078 | -0.107 | 0.001 |
| PRPF38B (UniProt Q5VTL8) | 0.038 | 0.066 | 0.052 | 0.056 | 0.032 |
| PATL1 (UniProt Q86TB9) | -0.019 | -0.004 | 0.095 | 0 | -0.021 |
| PCBP2 isoform 3 (UniProt Q15366) | -0.051 | 0.016 | 0.055 | -0.029 | 0.005 |
| PPP2R5A (UniProt Q15172) | -0.036 | 0.07 | -0.006 | -0.08 | -0.08 |
| PTP4A1 (UniProt Q93096) | -0.002 | 0.109 | 0.037 | 0.001 | -0.031 |
| PCBP2 (UniProt F8VRH0) | -0.033 | -0.18 | -0.013 | 0.085 | 0.026 |
| PSMC4 (UniProt P43686) | 0.022 | -0.117 | -0.022 | 0.006 | 0.001 |
| PRPF40A (UniProt O75400) | -0.008 | 0.016 | 0.123 | -0.022 | 0.037 |
| PPP2R5C isoform 5 (UniProt Q13362) | -0.039 | 0.001 | 0.084 | -0.067 | -0.029 |
| PDS5B (UniProt Q9NTI5) | -0.153 | 0.029 | 0.169 | 0.233 | -0.011 |
| POLR2G (UniProt P62487) | 0.082 | 0.176 | 0.001 | 0.167 | -0.016 |
| POLR2D (UniProt O15514) | 0.003 | 0.134 | -0.006 | 0.17 | 0.045 |
| POLR2B (UniProt P30876) | -0.028 | 0.105 | 0.047 | 0.159 | -0.053 |
| PKN2 (UniProt Q16513) | -0.075 | 0.103 | 0.066 | 0.029 | 0.044 |
| PPT1 (UniProt P50897) | 0.047 | 0.021 | 0 | -0.003 | -0.003 |
| POMK (UniProt Q9H5K3) | 0.04 | 0.027 | -0.041 | -0.067 | -0.022 |
| PIP4K2A (UniProt P48426) | -0.091 | 0.032 | 0.049 | 0.033 | -0.024 |
| PCTP (UniProt Q9UKL6) | -0.033 | -0.101 | 0.028 | -0.023 | 0.018 |
| POLR2I (UniProt P36954) | 0.063 | 0.104 | -0.163 | 0.194 | -0.035 |

| Target | log2 fold change [1] | log2 fold change [2] | log2 fold change [3] | log2 fold change [4] | log2 fold change [5] |
| --- | --- | --- | --- | --- | --- |
| PRKACA (UniProt P17612) | -0.01 | 0.005 | -0.053 | -0.009 | 0.035 |
| PDE12 (UniProt Q6L8Q7) | -0.003 | 0.059 | 0.12 | -0.05 | -0.094 |
| PTPA (UniProt A6PVN8) | 0.011 | 0.011 | 0.001 | -0.015 | 0.148 |
| POP1 (UniProt Q99575) | 0.003 | -0.028 | 0.029 | 0.017 | -0.01 |
| PSMD1 (UniProt Q99460) | 0.017 | -0.087 | -0.058 | -0.017 | 0 |
| PPP1R35 (UniProt Q8TAP8) | 0.01 | 0.006 | 0.067 | 0.03 | 0.362 (active) |
| PEX11B (UniProt O96011) | -0.027 | 0.056 | -0.01 | -0.008 | -0.005 |
| RAB11FIP1 (UniProt Q6WKZ4) | 0.041 | 0.071 | 0.086 | -0.006 | 0.046 |
| PIGG (UniProt Q5H8A4) | 0.12 | 0.031 | -0.091 | 0.006 | -0.003 |
| PBX2 (UniProt P40425) | -0.052 | 0.082 | -0.011 | 0.051 | -0.016 |
| PGM3 isoform 4 (UniProt O95394) | -0.082 | 0.039 | 0.066 | 0.012 | -0.088 |
| PEF1 (UniProt Q9UBV8) | 0.01 | 0.185 | 0.047 | -0.178 | -0.014 |
| PPP1CA (UniProt P62136) | 0.003 | 0.022 | 0.025 | 0.016 | 0.015 |
| PRKCB isoform 2 (UniProt P05771) | -0.034 | 0.028 | 0.053 | 0.027 | -0.008 |
| PI4K2B (UniProt Q8TCG2) | 0.007 | 0.031 | 0.065 | 0.024 | -0.041 |
| PLSCR1 (UniProt O15162) | 0.017 | 0.036 | -0.016 | -0.051 | 0.055 |
| PDS5A (UniProt Q29RF7) | -0.34 | 0.066 | 0.096 | 0.038 | -0.105 |
| POLR2A (UniProt P24928) | -0.014 | 0.158 | 0.031 | 0.17 | -0.059 |
| PSMC6 (UniProt P62333) | 0.04 | -0.087 | -0.037 | 0.017 | 0.006 |
| PTPN12 (UniProt Q05209) | 0.035 | 0.034 | 0.091 | 0.024 | 0.015 |
| PTRHD1 (UniProt Q6GMV3) | -0.002 | 0.056 | 0.046 | -0.073 | 0.033 |
| PDIK1L (UniProt Q8N165) | -0.255 | 0.001 | 0.044 | 0.062 | -0.005 |
